Broadly, the inhibition is the relative decrease from the control value, in per cent.

Experimental findings from PubChem BioAssay AID2240 (Broad Institute, 2010) are described below.

Out of some 37,000 compounds screened, about 100 (0.27%) were called active. No stated cut-off is given here; in the data, active means inhibition above about 85%; inconclusive means no clear call, values can overlap the other calls; inactive means below about 68%. The full list was thinned out, with actives kept by preference.

This assay can be described thus: blocks MITF activity, primary screen, MITF inhibitor project, cell-based, luminescence (AID 2240).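 Further: human melanocyte line stably carrying TRPM1 promoter luciferase reporter.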 As to conditions: TRPM1 promoter luciferase, 24 h, active compounds read high, concentration not given here.
In the case of `c1ccc2c(c1)[I+]c1ccccc1-2`, the inhibition is 90% (active). Turning to `c1cncc(CNCCc2c[nH]c3ccccc23)c1`, the inhibition is 1.76% (inactive). Then `C[C@H]1O[C@@H](O[C@H]2CC[C@]3(CO)C4CC[C@]5(C)[C@@H](C6=CC(=O)OC6)CC[C@]5(O)[C@@H]4CC[C@H]3C2)[C@H](O)[C@H](O)[C@@H]1O[C@@H]1O[C@H](CO)[C@@H](O)[C@H](O)[C@H]1O` (stereo not given in full), with 10.7% (inactive); and `COC1=CC23CCN(C)[C@H](Cc4cc(OC)c(OC)cc42)C3=CC1=O`, with 2.51% (inactive); and `COc1ccc2[nH]cc(CCNCc3ccc(Br)cc3)c2c1`, with -13.8% (inactive).

With `CC=C1CN2C3CC1C1(C(=O)OC)C2CC2(c4ccccc4N(C)C32)C1O` (stereo not given), the inhibition was 4.01% (inactive). For the compound `CN[C@@H]1C[C@H]2O[C@@](C)([C@@H]1OC)n1c3ccccc3c3c4c(c5c6ccccc6n2c5c31)C(=O)NC4`, the inhibition was 106% (active). Take `Cc1ncsc1CCCl`: the inhibition was -1.18% (inactive). As to `CCCCC/C=C\C/C=C\C/C=C\CCCCCCC(=O)NCCO`, the inhibition is -1.85% (inactive). Take `CCCN(C/C=C/I)C1CCc2ccc(O)cc2C1` (stereo not given): the inhibition was -11.9% (inactive). Turning to `COc1ccccc1N1C(=O)NC(=O)C(CCc2ccncc2)(Cc2cccc3ccccc23)C1=O` (stereo not given), the inhibition is 7.09% (inactive). For the compound `CC(C)c1c(CN(C)C(C)Cc2ccccc2)n(C)n(-c2ccccc2)c1=O` (stereo not given), the inhibition was 20.5% (inactive). For the compound `C[C@H]1CCC/C=C/C2C[C@H](O)C[C@H]2[C@H](O)/C=C\C(=O)O1` (stereo not given in full), the inhibition was 108% (active). Turning to `CN(C)C(=O)Oc1cc(OC(=O)N(C)C)cc(C(O)CNC(C)(C)C)c1` (stereo not given), the inhibition was -14.7% (inactive).

Consider `COc1ccc(CNCc2nc3ccccc3c(=O)n2-c2ccc(F)cc2)cc1`, for which the inhibition was 8.31% (inactive).
